Holding throughout (experiment): NCI-60 one-dose screen, 48 h (100 = growth as untreated, 0 = no growth, -100 = all killed)
The subject of assay [1] is HT29 colon. The conditions noted are these: 10 µM unless noted.
The subject of assay [2] is SNB-75 CNS. As to conditions: 10 µM unless noted.
Assay [3] relates to SNB-19 CNS. As to conditions: 10 µM unless noted.
Assay [4] concerns U251 CNS. As to conditions: 10 µM unless noted.
Assay [5] deals with PC-3 prostate. The conditions noted are these: 10 µM unless noted.
The test system of assay [6] is SK-MEL-5 melanoma. The conditions noted are these: 10 µM unless noted.
Assay [7] deals with UACC-62 melanoma. As to conditions: 10 µM unless noted.
For assay [8], the system named is LOX IMVI melanoma. As to conditions: 10 µM unless noted.
The subject of assay [9] is SK-MEL-28 melanoma. As to conditions: 10 µM.
Assay [10] relates to SK-MEL-2 melanoma. The conditions noted are these: 10 µM unless noted.
Assay [11] relates to SN12C renal. As to conditions: 10 µM unless noted.
Assay [12] relates to UO-31 renal. The conditions noted are these: 10 µM unless noted.
Assay [13] relates to TK-10 renal. As to conditions: 10 µM unless noted.
Assay [14] concerns ACHN renal. The conditions noted are these: 10 µM unless noted.
The subject of assay [15] is A498 renal. The conditions noted are these: 10 µM unless noted.
The test system of assay [16] is CCRF-CEM leukemia. As to conditions: 10 µM unless noted.
The test system of assay [17] is MOLT-4 leukemia. The conditions noted are these: 10 µM unless noted.
Assay [18] concerns SR leukemia. The conditions noted are these: 10 µM unless noted.
For assay [19], the system named is CAKI-1 renal. The conditions noted are these: 10 µM unless noted.

Compounds without any hit were thinned out: in the full panel of roughly 83,000, 20% have a hit.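 Plates (96-well) were seeded with cells, treated with compound at one concentration, and incubated for 48 hours before percent growth was determined.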 Unmarked numbers belong to inactive results. The source made the active and inactive calls. The calls were made as follows: active = growth percent below 10; inactive = the rest.

The results in this text go back to PubChem BioAssay (NCI).

Consider `CN1CCN(c2nc(Nc3ccc(O)cc3)nc3ccccc23)CC1`, for which the growth is 43.4% in assay [1]; 75.2% in [2]; 55.9% in [3]; 33.9% in [4]; 60% in [5]; 46.1% in assay [6]. Moreover, the growth in [7] was 49.2%; in assay [8] it was 20.1%; in assay [9], 66.2%; in [10] it was 76.8%; in assay [11] it was 63.8%; in assay [12] it was 57.3%. The growth was 71.9% in assay [13]; 49.5% in [14]; 85.2% in assay [15]; 93.4% in [16]; 98.4% in [17]; 87% in assay [18].

In the case of `FC(F)(F)c1cccc(Nc2nc3ccccc3nc2Nc2cccc(C(F)(F)F)c2)c1`, the growth in [1] is -53.7% (active); in assay [2], -92.3% (active); in [3], 7.81% (active); in assay [4], -34% (active); in assay [5] it was 15.4%; in assay [6], -95.6% (active). For the same molecule, the growth in assay [7] is -62.6% (active); in assay [8] it was -79.4% (active); in [9], -85.5% (active); in [10] it was -62.5% (active); in assay [11], 32.3%; in assay [12], -74.7% (active). In addition, the growth in [14] was -21.5% (active); in assay [19], -1.66% (active); in [15] it was 54%; in assay [16] it was -2.8% (active); in [17], -11.2% (active); in assay [18], -29.4% (active).

On to `O=C(Nc1ccc(-c2nc3cc4ccccc4cc3[nH]2)cc1)c1cccc(Br)c1`, for which the growth in assay [1] is 12.4%; in assay [2], 66.2%; in assay [3] it was 36.2%; in [4], 25.9%; in [5] it was 51.1%; in assay [6], 37.1%. Also, the growth was 39% in [7]; -6.26% (active) in assay [8]; 41.8% in [9]; 49.4% in assay [10]; 44.6% in assay [11]; 13.1% in assay [12]. The growth is 51.8% in assay [13]; 35.1% in assay [14]; 18.2% in assay [19]; 77% in assay [16]; 85.4% in assay [17]; 76.4% in assay [18].

With `COc1cccc(C(=O)NC(c2ccc(C)cc2)c2cc(Cl)c3cccnc3c2O)c1` (configuration not stated), the growth in assay [1] is 24.1%; in assay [2], 28.8%; in assay [3], 12.5%; in assay [4] it was 3.81% (active); in assay [5], 22.8%; in assay [6], -56.8% (active). In addition, the growth in assay [7] was -20% (active); in assay [8], 6.79% (active); in assay [9], 44%; in assay [10], 22.8%; in [11] it was 12.6%; in [12], -18.9% (active). Besides, the growth in assay [13] was 27%; in [14], 10.6%; in assay [19] it was -3.64% (active); in [15], 23.1%; in assay [16], 8.88% (active); in assay [17] it was 11.4%. In assay [18], the growth was 11.3%.

For the molecule `COC(=O)/C(CCC=C(C)C)=C1\[C@@H](OC(C)=O)C[C@@]2(C)[C@H]1C[C@@H](O)[C@H]1[C@@]3(C)CC[C@H](NCc4ccccc4)[C@@H](C)[C@@H]3CC[C@@]12C`, the growth in [1] was 14.8%; in assay [2] it was 65.1%; in assay [3] it was 81.9%; in assay [4], 49.2%; in assay [5], 31.3%; in [6], 59.4%. Moreover, the growth in assay [7] is 69.3%; in assay [8] it was 47.3%; in [9], 74.6%; in assay [10], 94.4%; in assay [11], 75.6%; in assay [12], 47.5%. The growth in assay [13] is 111%; in assay [14] it was 79.2%; in assay [19] it was 72.5%; in [16] it was 50.9%; in assay [17] it was 28.1%; in [18] it was 0.245% (active).

On to `CCCCCCCCCCCCCCn1cc(C2=C(c3coc4ccc(OC)cc34)C(=O)NC2=O)c2ccccc21`, for which the growth in assay [1] is 77.1%; in [2] it was 80.6%; in assay [3] it was 101%; in assay [4], 97.9%; in [5], 109%; in assay [6] it was 107%. In addition, the growth was 95.9% in assay [7]; 101% in assay [8]; 101% in assay [9]; 104% in [10]; 100% in assay [11]; 83.5% in assay [12]. Besides, the growth in assay [13] is 102%; in [14], 102%; in assay [19], 88.8%; in assay [16], 101%; in assay [17], 118%; in [18] it was 111%.

Turning to `CC(C)CCNCC(O)Cn1c2ccccc2c2ccccc21` (configuration not stated), the growth in assay [1] was -12.7% (active); in assay [2], -3.3% (active); in assay [3] it was 24.4%; in assay [4], 14.4%; in assay [5], 20.2%; in assay [6] it was -20.6% (active). Also, the growth in assay [7] was 14.1%; in [8] it was 1.91% (active); in assay [9], 14.9%; in assay [10] it was 13.7%; in assay [11] it was 19.4%; in assay [12] it was -14.4% (active). The growth in assay [13] is 33.1%; in [14], 2.8% (active); in assay [19], -0.189% (active); in assay [15] it was 3.02% (active); in [16] it was 13%; in assay [17], 2.44% (active). Further, the growth in assay [18] is 3.35% (active).

As to `Cc1cc(Nc2ccc(OCc3ccccc3)cc2)nc2cc(O)ccc12`, the growth was 2.05% (active) in assay [1]; 81.6% in assay [2]; 70.5% in assay [3]; 10.2% in assay [4]; 53.5% in [5]; 9.21% (active) in assay [6]. Moreover, the growth was 71.7% in assay [7]; 13.3% in assay [8]; 59.2% in assay [9]; 70.4% in [10]; 78.2% in assay [11]; 44.9% in assay [12]. Moreover, the growth in assay [13] was 73.4%; in [14] it was 73.8%; in assay [19], 72.3%; in assay [15], 95.8%; in assay [16] it was 8.27% (active); in assay [17], 26%. For the same molecule, the growth in assay [18] is -17.5% (active).
